PubChem BioAssay (NCI)
This is part of a sample that, as a whole, favours compounds with a hit. Of some 83,000 tested, about 20% had one in any assay.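 Treatment: one concentration, 48 hours, 96-well format. Scoring: percent growth, with anything below 10 considered active.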 Values without a mark were called inactive. Calls of active or inactive are those of the source.

Tested on: NCI-H23 lung
Assay: NCI-60 one-dose screen, 48 h (100 = growth as untreated, 0 = no growth, -100 = all killed)
Details: 10 µM unless noted

Compared with `O=C(O)C1CN(c2cccc(Cl)c2)N(c2cccc(Cl)c2)C1=O` (stereo unspecified), `O=C(c1ccc(Cl)cc1Cl)N1c2ccccc2Sc2ccccc21` is lower in growth: 89.8% for the first, 73.5% for the second.

Compared with `COc1ccc2c(c1)c(-c1ccc(-c3cn(C)c4ccc(OC)cc34)[nH]1)cn2C`, `CCOC(=O)n1cc(-c2nonc2-c2cn(C)c3ccccc23)c2ccccc21` is higher in growth: 34.2% for the first, 55% for the second.

Compared with `CCN1CCN(CC(=O)Nc2nc3ccc(NCc4ccc(Br)cc4)cc3s2)CC1`, `CCOC(=O)C1CCN(c2ccc(N3C[C@@H](CNCc4ccc(C(=N)N)cc4)OC3=O)cc2)CC1` is higher in growth: 70.4% for the first, 97.9% for the second.

First: CC(C)c1ccc(-n2c(=S)[nH]c3sc4c(c3c2=O)CCC(=O)C4)cc1
Second: CCN(CCO)CC(C)Nc1ccc([N+](=O)[O-])c2sc3ccccc3c(=O)c12 (stereo unspecified)
The growth of the first is lower: 36.2% for the first, 40.2% for the second.

Going from `Cc1nc2sc(C(=O)Nc3cccc(Cl)c3)c(N)c2cc1C(O)c1ccccc1` (stereo unspecified) to `COc1cccc(/C=C/C(=O)c2cc3c(N)c(C(=O)Nc4cccc(Cl)c4C)sc3nc2C)c1`, the growth falls from 32% to 20.4%.

Compared with `Cc1cscc(C)c1=S`, `CC1=NN(c2ccc(Cl)cc2)CC1(C)N=O` (stereo unspecified) is higher in growth: 77.2% for the first, 88.4% for the second.

First: COc1ccc(C2=NN(C(=O)c3cc(OC)c(OC)c(OC)c3)C(c3ccc(N(C)C)cc3)C2)cc1 (stereo unspecified)
Second: COc1ccc(-c2cc(C(=O)N3N=C(c4ccc(N)cc4)CC3c3ccccc3)c3ccccc3n2)cc1 (stereo unspecified)
The growth of the first is lower: 26.4% for the first, 56.7% for the second.

First: CN(C)c1ccc(/C=C2/C=C(c3ccccc3)OC2=O)cc1
Second: CN(CCC#N)c1ccc(/C=C2\NC(=O)NC2=O)cc1
The growth of the first is higher: 95.4% for the first, 89.5% for the second.

Going from `CN1CCN(c2ccc3c(c2)nc(NNC(=O)c2cnccn2)c2cccn23)CC1` to `Cc1cc(N2CCN(C)CC2)nc(NCc2cc(Nc3ccnc4cc(Cl)ccc34)ccc2F)n1`, the growth falls from 34.1% to 25.4%.

Compared with `COc1ccc(C(c2cc(OC)c(OC)c(OC)c2)N2CCCC2)cc1` (stereo unspecified), `CCn1cc(C(=O)N/N=C/c2ccc(Br)cc2)c(=O)c2cc(F)c(N3CCNC(C)C3)c(F)c21` (stereo unspecified) is higher in growth: 85.3% for the first, 91% for the second.

Compared with `O=C(/C=C/c1ccc(Br)cc1)c1ccc(-n2cc(CN3CCN(c4cc5c(cc4F)c(=O)c(C(=O)O)cn5C4CC4)CC3)nn2)cc1`, `CN(C)c1ccc(/C=C/C(=O)c2ccc(Nc3nc(Nc4ccc(F)cc4)nc(Nc4ccc(Cl)cc4)n3)cc2)cc1` is lower in growth: 85.4% for the first, 73.3% for the second.

Going from `CCOC(=O)c1n[nH]n2c1nc(=O)c1cnn(C)c12` to `CCN1C(=O)N(CC)C2C1NN=c1s/c(=C\c3ccccc3Br)c(=O)n12` (stereo unspecified), the growth falls from 96.5% to 27.1%.

Going from `C#CC#CC#CC#CC#CC#CC#CC#CCC1OCC(COC(=O)O[C@@H](C(=O)O[C@H]2C[C@@]3(O)[C@@H](OC(=O)c4ccccc4)[C@@H]4[C@]5(OC(C)=O)CO[C@@H]5C[C@H](O)[C@@]4(C)C(=O)[C@H](OC(C)=O)C(=C2C)C3(C)C)[C@@H](NC(=O)c2ccccc2)c2ccccc2)O1` (stereo partly specified) to `CCN1C(=O)N(CC)C2C1NN=c1s/c(=C3\C(=O)N(CCc4ccccc4)c4ccccc43)c(=O)n12` (stereo unspecified), the growth falls from 35.2% to 22.7%.

First: CCSC1=CC(=O)c2ccccc2C1=O
Second: O=C(CBr)CN1C(=O)c2ccccc2C1=O
The growth of the first is lower: 85.9% for the first, 95.1% for the second.

Compared with `N#Cc1c(NC(=O)c2cccs2)[n+]([O-])c2ccc(Cl)cc2[n+]1[O-]`, `Cc1ccc2[nH]c(-c3ccc(S(C)(=O)=O)cc3)c(/C=N/N=C(N)N)c2c1` is lower in growth: 103% for the first, 76.4% for the second.

Compared with `C=C(CN1CC=CCC1)[C@@H]1CC[C@]2(CO)CC[C@]3(C)[C@H](CC[C@@H]4[C@@]5(C)CC[C@H](O)C(C)(C)[C@@H]5CC[C@]43C)[C@@H]12`, `CC(O)c1ncc(/C=C2\SC(=S)N(Cc3ccccc3)C2=O)s1` (stereo unspecified) is higher in growth: 101% for the first, 103% for the second.

Going from `N=C(N)c1ccc(-c2ccc(-c3ccc(Cl)cc3)o2)o1` to `O=C(/C=C\c1ccco1)/C=C/c1ccco1`, the growth rises from 29% to 98.6%.

`Cn1c(/C=C/[N+](=O)[O-])cc2ccccc21` was tested, and the growth was -24.5% (active).
With `c1ccc2cc(Cn3c[n+](Cc4ccc5ccccc5c4)c4ccccc43)ccc2c1` the growth was -0.737% (active).
